# This is a sample that favours compounds with a hit; in the whole collection about 2.5% have one here.
# TMEM16A act = TMEM16A chloride channel activators or potentiators, primary screen, cell-based, HTS. Anoctamin-1 (Mus musculus), Q8BHY3. HEK293 TMEM16A/YFP-H148Q/I152L, iodide quench fluorescence; active compounds read low. B-score at 10 µM. 340,000 tested, 0.3% active. AID 623877, 2012;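 active means fluorescence-ratio B-score plate-corrected deviation score at least 3 library SD below zero, with starting fluorescence score within 5 deviations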;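 further: channel opened by trigger with iodide after compound preincubation; score built on the fluorescence ratio of max minus min over baseline; more negative score means more quench and so TMEM16A activation or potentiation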
# Target sequence (Q8BHY3 whole entry, looked up): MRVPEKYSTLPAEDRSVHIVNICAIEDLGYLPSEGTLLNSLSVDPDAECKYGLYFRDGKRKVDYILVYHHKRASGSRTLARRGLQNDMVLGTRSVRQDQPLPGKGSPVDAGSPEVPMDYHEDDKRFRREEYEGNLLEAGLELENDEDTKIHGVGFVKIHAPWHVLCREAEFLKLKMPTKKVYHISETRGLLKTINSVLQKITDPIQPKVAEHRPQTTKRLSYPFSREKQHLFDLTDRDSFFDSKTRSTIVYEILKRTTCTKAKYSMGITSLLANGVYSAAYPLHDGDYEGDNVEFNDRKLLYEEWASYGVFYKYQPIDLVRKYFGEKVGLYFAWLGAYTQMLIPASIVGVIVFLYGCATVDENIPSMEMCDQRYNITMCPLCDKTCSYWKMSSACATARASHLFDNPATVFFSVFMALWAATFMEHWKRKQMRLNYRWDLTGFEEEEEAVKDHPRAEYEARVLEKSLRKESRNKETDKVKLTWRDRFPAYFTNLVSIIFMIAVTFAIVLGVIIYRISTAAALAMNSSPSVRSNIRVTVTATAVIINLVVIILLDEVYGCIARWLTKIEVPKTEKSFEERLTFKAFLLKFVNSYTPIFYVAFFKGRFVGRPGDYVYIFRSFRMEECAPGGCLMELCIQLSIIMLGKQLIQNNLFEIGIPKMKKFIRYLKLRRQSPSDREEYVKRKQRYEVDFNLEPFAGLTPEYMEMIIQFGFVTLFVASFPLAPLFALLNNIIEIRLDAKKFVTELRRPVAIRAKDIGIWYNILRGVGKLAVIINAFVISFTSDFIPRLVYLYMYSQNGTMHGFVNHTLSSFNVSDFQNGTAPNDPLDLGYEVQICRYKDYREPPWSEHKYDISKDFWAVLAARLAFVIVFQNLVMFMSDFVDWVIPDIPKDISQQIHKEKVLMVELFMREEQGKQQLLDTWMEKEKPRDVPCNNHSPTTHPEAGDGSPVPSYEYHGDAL
# KLF5 inh = KLF5 expression inhibitors, primary screen, DLD-1 cells, luminescence. DLD-1 KLF5 promoter-luciferase reporter. inhibition, % at 5 µM. 290,000 tested, 0.23% active;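 active means inhibition above a per-plate limit of that plate's mean compound inhibition plus 3 SD, cut at about 60% in these data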;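 further: 0% = DMSO wells and 100% = LY294002 at 200 µM; higher means less KLF5 promoter-driven luciferase light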
# Jurkat NFkB inh = inhibitors of induced NF-kB luciferase reporter, primary screen, TCR NF-kB activation inhibitor project, cell-based, luminescence, uHTS | Jurkat, PMA/ionomycin-induced NF-kB luciferase reporter | 330,000 tested, 0.53% active | inhibition, % at 4 µM; in the data active means inhibition above about 50%
# aSyn UTR inh = MLPCN primary screen, SNCA 5' untranslated region; alpha-synuclein 5'UTR reporter, inhibitor activity; inhibition, % (tested at 7.5 µM); 300,000 tested, 0.82% active; in the data active means inhibition above about 60%;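 further: H4 neuroglioblastoma cells stably carrying SNCA 5'UTR luciferase fusion; 0% = DMSO wells and 100% = positive control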
# TMEM16A inh = TMEM16A chloride channel inhibitors, primary screen, cell-based, HTS; Anoctamin-1 (Mus musculus), Q8BHY3; HEK293 TMEM16A/YFP iodide influx fluorescence, ionomycin; normalized B-score (activity score, 25-100; higher = stronger inhibition) at 10 µM; 310,000 tested, 1.2% active; AID 588511, 2011;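 active means ratio plate-corrected score three or more library SD toward inhibition, starting fluorescence score within five deviations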;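 further: score derived from kinetic fluorescence span divided by baseline fluorescence per well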
# 697 NFkB inh = inhibitors of PMA/ionomycin-induced NF-kB reporter, 697 cells, primary screen, B-cell NF-kB inhibitor project, cell-based, luminescence, uHTS; AID 435022, 2010; 330,000 tested, 0.33% active; inhibition, % at 4 µM; 697 B-cell NF-kB luciferase reporter, 16 h; in the data active means inhibition above about 35%
# KLF5 inh confirm = KLF5 expression inhibitors, confirmation, DLD-1 cells, luminescence; shares compounds with KLF5 inh; DLD-1 KLF5 promoter firefly luciferase reporter; inhibition, % at 4 µM; 610 tested, 79% active;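 active means inhibition above a set limit taken from the earlier primary screen, cut at about 63% in these data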;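 further: 0% = DMSO wells and 100% = LY294002 at 200 µM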
# IEC-6 tox = cytotoxicity in rat IEC-6 cells, cytotoxicity control for KLF5 inhibitor project, cell-based, luminescence, triplicate; shares compounds with KLF5 inh; IEC-6 rat intestinal cells, viability luminescence; inhibition, % at 4 µM; 610 tested, 56% active; AID 1905, 2009; in the data active means inhibition above about 23%;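 further: cells exposed to compounds for 48 hours before viability read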
# Jurkat NFkB conf = PMA/ionomycin-induced NF-kB reporter inhibitors, Jurkat retest, confirmation, T-cell NF-kB inhibitor project, cell-based, luminescence, single concentration; Jurkat NF-kB luciferase, 16 h; AID 435020, 2010; shares compounds with Jurkat NFkB inh; inhibition, % at 4 µM; 2,700 tested, 27% active;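 active means inhibition reaching about 45% at 4 µM in either replicate, limit read from the data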;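 further: plate controls were PMA/ionomycin stimulated DMSO wells for no effect and unstimulated DMSO wells for full effect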
# 697 NFkB conf = PMA/ionomycin-induced NF-kB reporter inhibitors, 697 retest, confirmation, B-cell NF-kB inhibitor project, cell-based, luminescence, single concentration; shares compounds with 697 NFkB inh; 697 B-cell NF-kB luciferase, 16 h; inhibition, % at 4 µM; 2,000 tested, 35% active; in the data active means inhibition mostly above about 28%, no sharp cut-off; inactive means mostly below about 22%
# Starred values were filed as active, the others as inactive; i = inactive; · = no result given.
SMILES,TMEM16A act,KLF5 inh,Jurkat NFkB inh,aSyn UTR inh,TMEM16A inh,697 NFkB inh,KLF5 inh confirm,IEC-6 tox,Jurkat NFkB conf,others
CCCOc1ccc(-c2cc3onc(-c4ccccc4)c3c(=O)n2C)cc1,i,·,10,·,·,-278,·,·,·,697 NFkB conf=-370
Cc1ccc(C(=O)Nc2sc3c(c2C#N)CCCCC3)cc1C,i,-23,-143,-191,i,-156,·,·,·,
COc1cc(-c2noc(C)c2/C=C/c2cccc([N+](=O)[O-])c2)cc(OC)c1OC,i,64*,62*,69*,i,-3,79*,54*,51*,
COc1ccc(C(=O)Nc2ccc3ncccc3c2)cc1,i,-19,-103,25,i,-290,·,·,·,697 NFkB conf=-333
CCOC(=O)c1ccc(NC(=O)C2CC3CCC2C3)cc1 (stereo unspecified),i,·,-154,-128,i,-164,·,·,-116,
COc1ccc(Cl)cc1C(=O)Nc1nc2ccccc2[nH]1,i,80*,-77,89*,i,-385,70*,14,·,697 NFkB conf=-439
COc1cc(-c2noc(C)c2-c2ccc(N(C)C)nc2)cc(OC)c1OC,i,76*,71*,47,i,-97,85*,82*,58*,
CCc1ccc2oc(-c3ccc(NC(C)=O)cc3)nc2c1,i,-86,-219,-9,i,-309,·,·,-143,697 NFkB conf=-334
Cc1nc2scc(C)n2c(=O)c1S(=O)(=O)Nc1ccc(OC(F)(F)F)cc1,i,-1,-3,-22,i,-37,·,·,·,
c1ccc(-c2nc3cc4ccccc4cc3[nH]2)nc1,i,-39,-59,51,i,-272,·,·,·,697 NFkB conf=-315
CC12CCC(O)CC1=CCC1C2CCC2(C)C(c3ccn[nH]3)CCC12 (stereo unspecified),i,·,·,·,·,·,·,·,·,
O=C(COc1ccccc1Cl)Nc1ccc(Cl)cn1,i,-179,-153,-55,i,-52,·,·,-99,
C/C(=N\NC(=O)c1c(Cl)c(C)nn1C)c1ccc(NC(=O)C2CCC2)cc1,i,65*,62*,44,i,2,83*,60*,17,
Cc1sc(NC(=O)c2ccco2)nc1-c1ccccc1,i,-190,-163,-95,i,-221,·,·,-94,
CCOc1ccc2c(c1)sc(N)[n+]2Cc1cc(C)cc2cccnc12,i,76*,62*,55,i,-80,73*,67*,51*,
COc1ccc(OC)c(NS(=O)(=O)c2ccc(N3CCCC3=O)cc2)c1,i,83*,55*,111*,i,1,83*,62*,55*,
CC1CCCCC1NC(=O)COc1ccccc1C#N (stereo unspecified),i,·,-13,·,·,-11,·,·,·,
O=C(CN1C(=O)c2ccccc2S1(=O)=O)c1ccccc1Cl,i,70*,23,101*,i,54*,46,-2,·,697 NFkB conf=37*
COc1ccc(C(=O)Nc2nc3c(s2)CCCC3)cc1S(=O)(=O)N1CCCc2ccccc21,i,-2,-48,39,i,i,·,·,·,697 NFkB conf=i
CC(C)(C)c1ccc2c(c1)C(=O)c1ccccc1C2=O,i,-50,-206,-29,i,-358,·,·,-125,697 NFkB conf=-288
COC(=O)c1sc(N)c(C(=O)OC)c1COC(=O)c1c(C)noc1C,i,68*,68*,40,i,-11,42,35*,21,
CC(C)Oc1ccccc1C1CC(=O)Nc2cc3c(cc21)OCO3 (stereo unspecified),i,87*,76*,91*,i,7,83*,64*,53*,
CC1=Nc2cc(C(=O)NCc3ccco3)ccc2Sc2ccc(C)cc21,i,68*,51*,101*,i,7,83*,62*,18,
O=C1NC(=O)C(Cc2ccc(Cl)cc2)(c2ccccc2)N1 (stereo unspecified),i,·,·,·,·,·,·,·,·,
COc1ccc(NC(=O)CN(C)C(=O)c2cc(C)on2)cc1,i,·,-13,-4,i,14,·,·,·,
SMILES,TMEM16A act,KLF5 inh,Jurkat NFkB inh,aSyn UTR inh,TMEM16A inh,697 NFkB inh,KLF5 inh confirm,IEC-6 tox,Jurkat NFkB conf,others
O=c1cc(-c2ccccc2)[nH]c2ccccc12,i,65*,55*,68*,i,-14,83*,57*,40,
COc1ccc(OCc2cccc(C(=O)Nn3cc([N+](=O)[O-])cn3)c2)cc1,i,93*,-11,13,i,93*,103*,5,·,697 NFkB conf=83*
O=C(Nc1ccc(Br)cc1)c1ccc2c(c1)OCO2,i,-106,-151,-174,i,-238,·,·,-123,
O=C(N/C=C/c1ccccc1)c1ccccc1,i,·,-176,-135,i,-196,·,·,15,
COc1cccc(/C=N/Nc2ccc(C(=O)O)cc2)c1O,i,100*,88*,113*,i,-32,111*,-7,57*,
Cc1ccc(-c2nc(Nc3ccccc3)n[nH]2)cc1,i,-148,-162,·,i,-280,·,·,-160,697 NFkB conf=-367
CCN(CC(=O)Nc1c(F)cccc1F)C(=O)c1ccc(S(=O)(=O)N2CCC(C)CC2)cc1,i,·,2,·,·,5,·,·,·,
Cc1ccc(N2C(=O)c3cccc4c(N)ccc(c34)C2=O)c2cccnc12,i,63*,75*,100*,i,-213,90*,72*,43,
CCn1c2ccccc2c2cc(NC(=O)c3cc(OC)c(OC)c(OC)c3)ccc21,i,83*,57*,-23,i,-140,89*,86*,51*,

# Screening data from PubChem.
